A selection: hits, their analogues and other compounds. The true share with any hit is near 0.45%.
FMDV antiviral = shows antiviral activity against foot and mouth disease virus | actives 0.23% (n = 120,000) | AID 1745856 | Potency, µM (series often up to 57.5 µM), inactives show at the top dose activity change, negative = inhibition, usual class: inhibitors | FMDV antiviral cell assay, firefly luciferase signal; further: nearly all actives have a fitted effect of over 60% in size
FMDV Renilla = shows antiviral activity in FMDV Renilla assay; AID 1745857; FMDV replicon cells, Renilla luciferase signal; Potency, µM (titrated, usually from 57.5 µM), for inactives: top-dose activity change, negative = inhibition, most hits filed as inhibitors; actives 0.32% (n = 120,000); further: nearly all actives have a fitted effect of over 55% in size
* hit, by the source's call; [ ] = another dose, or the depositor's remark. The call rests on the fitted dose curve. On the % scale 0 is the no-effect control and ±100 the full control effect; potency means the concentration at half of the fitted maximal effect.

For Nc1nccnc1C(=O)NCc1ccnc(Oc2ccc(F)cc2)c1 the results were FMDV antiviral inconclusive and FMDV Renilla 13µM*.
Screening Fc1ccc(-c2cc(C(F)(F)F)nc(NCc3ccccc3)n2)cc1 returned FMDV antiviral -9% and FMDV Renilla -5%.
For Cc1cc(C)cc(NC(=O)C2CCN(c3nnc(-n4c(C)ccc4C)s3)CC2)c1 the results were FMDV antiviral 22% and FMDV Renilla -3%.
O=C(c1n[nH]c(=O)c2ccccc12)N1CCN(CC(F)(F)F)CC1 was read as FMDV antiviral 38% and FMDV Renilla 17%.
`CCCCOc1cccc(-c2cc(C(=O)O)c3ccccc3n2)c1` gave FMDV antiviral 37% and FMDV Renilla inconclusive.
Screening COc1ccc(C(=O)Nc2ccc3c(c2)N(C2CCCC2)C(=O)c2ccccc2S3)cc1OC returned FMDV antiviral inconclusive and FMDV Renilla 10µM*.
`COc1ccc(OC(C)c2nc(-c3ccc(Br)cc3)no2)cc1` (stereo not drawn) gave FMDV antiviral 22% and FMDV Renilla -15%.
`Cc1ccccc1-n1c(/C=C/c2ccc(O)cc2)nc2ccccc2c1=O` gave FMDV antiviral 8% and FMDV Renilla inconclusive.
Screening COC(=O)c1ccc(COc2ccc3c(-c4ccc(F)cc4)noc3c2)cc1 returned FMDV antiviral 16% and FMDV Renilla 16%.
`CCC(C)NS(=O)(=O)c1cccc2cc(C)cnc12` (stereo not drawn) gave FMDV antiviral 3% and FMDV Renilla 30%.
For O=c1c2cnc(N3CCc4ccccc4C3)nc2ccn1-c1cc(Cl)cc(Cl)c1 the results were FMDV antiviral 65% and FMDV Renilla 2%.
For CCOC(=O)C1=C(CN(CCOC)Cc2cccs2)NC(=O)NC1c1ccc(Cl)cc1 (stereo not drawn) the results were FMDV antiviral -16% and FMDV Renilla 26%.
For CCCCCn1c(=N)n(CC(O)COc2cccc(C)c2)c2ccccc21 (stereo not drawn) the results were FMDV antiviral inconclusive and FMDV Renilla 25µM*.
O=C(Nc1nc(-c2ccc(Cl)cc2)cs1)C1CCN(C(=O)c2ccoc2)CC1 was read as FMDV antiviral inconclusive and FMDV Renilla 10µM*.
Screening COc1ccc(CCNC(=O)c2cc(=O)c3ccccc3o2)cc1OC returned FMDV antiviral -21% and FMDV Renilla -13%.
For Cc1c2cnn(-c3ccccc3)c(=O)c2c(C)n1CC(=O)N1CCN(c2cccc(Cl)c2)CC1 the results were FMDV antiviral -8% and FMDV Renilla -3%.
O=C(Nc1nc(-c2cccc3ccccc23)cs1)c1cccs1 was read as FMDV antiviral 13µM* and FMDV Renilla inconclusive.
`COc1ccc(-c2csc(NC3CC3)n2)cc1OC` gave FMDV antiviral 6% and FMDV Renilla -5%.
For O=C(NCc1cccs1)c1nn(-c2ccccc2Cl)nc1CO the results were FMDV antiviral inconclusive and FMDV Renilla 21%.
O=C(Nc1ccccc1Oc1ccccc1)c1cccc(CN2CCCC2=O)c1 was read as FMDV antiviral 17% and FMDV Renilla 17%.
CCN1CCN(C(C(=O)O)c2c[nH]c3ccc(NC(=O)c4ccccc4)cc23)CC1 (stereo not drawn) was read as FMDV antiviral 14% and FMDV Renilla -8%.
For CN(Cc1ccccc1)Cc1nc2c(c(=O)n(C)c(=O)n2C)n1CCc1ccccc1 the results were FMDV antiviral -14% and FMDV Renilla 5%.
`COc1ccc(NS(=O)(=O)c2ccc(-n3cccn3)cc2)cc1OC` gave FMDV antiviral 8.9µM* and FMDV Renilla inconclusive.
`N#CCCn1cc(C(=O)Nc2ccccc2)c(-c2cccs2)n1` gave FMDV antiviral 5% and FMDV Renilla 25%.
For Clc1cccc(N2CCN(c3ncnc4c3nc3n4CCCC3)CC2)c1 the results were FMDV antiviral 0% and FMDV Renilla inconclusive.
Cc1cc(C)cc(-n2ccnc2SCC(=O)Nc2cccc3ccccc23)c1 was read as FMDV antiviral 2% and FMDV Renilla 13%.
Cc1cccc(NC(=O)c2nc(S(C)(=O)=O)ncc2Cl)c1 was read as FMDV antiviral inconclusive and FMDV Renilla 35µM*.
`Cc1ccc(C(=O)Nc2ccc3c(c2)nc(CSc2nccc(C)n2)n3C)cc1` gave FMDV antiviral 22% and FMDV Renilla inconclusive.
Cc1nc(/C=C/C(=O)N2CCN(c3cccc(C(F)(F)F)c3)CC2)cs1 was read as FMDV antiviral inconclusive and FMDV Renilla 20µM*.
For Cc1cccc(C(=O)N2CCN(Cc3ccc(-c4cccc(F)c4)s3)CC2)n1 the results were FMDV antiviral 10µM* and FMDV Renilla inconclusive.
COc1ccc(NS(=O)(=O)c2ccc(-c3cnc(C4CC4)o3)cc2)cc1OC was read as FMDV antiviral 8.9µM* and FMDV Renilla -13%.
Screening Cc1cccc(NC(=O)CSc2nc3ccc(NC(=O)COc4ccccc4C)cc3s2)c1 returned FMDV antiviral inconclusive and FMDV Renilla 5µM*.
For CCC1CCCN(Cc2nc(N)c3ccccc3n2)C1 (stereo not drawn) the results were FMDV antiviral 6% and FMDV Renilla -13%.
Screening COc1ccc(-c2nnc(SCc3cc(=O)c4cc(C)cc(C)c4[nH]3)n2C)cc1 returned FMDV antiviral inconclusive and FMDV Renilla 4µM*.
For Cc1nc2nncn2c(NCc2ccc(Cl)cc2)c1C the results were FMDV antiviral inconclusive and FMDV Renilla 1.4µM*.
For CCN1CCN(C(C(=O)O)c2c[nH]c3cc(NC(=O)c4ccccc4)ccc23)CC1 (stereo not drawn) the results were FMDV antiviral 13µM* and FMDV Renilla 1%.
Screening Cc1nc(N2CCCCC2)ncc1-c1cc(=O)[nH]c(N2CCc3ccccc3C2)n1 returned FMDV antiviral -7% and FMDV Renilla 3%.
For CCOC(=O)COc1ccc2c(=O)c(Oc3ccc(C(=O)OC)cc3)c(C(F)(F)F)oc2c1 the results were FMDV antiviral 4% and FMDV Renilla -3%.
For C=CCNc1nc2c(c(=O)n(C)c(=O)n2C)n1CCC(C)C the results were FMDV antiviral 28µM* and FMDV Renilla 16µM*.
For Cc1cccc(NC(=O)COc2cccc(/C=N/O)c2)c1C the results were FMDV antiviral 0% and FMDV Renilla 13%.
Screening O=C(CCCCn1c(=O)[nH]c2ccsc2c1=O)N1CCN(c2cccc(C(F)(F)F)c2)CC1 returned FMDV antiviral inconclusive and FMDV Renilla 9%.
Screening COc1ccc(-c2noc(N3CCN(c4ccc(Cl)cc4)CC3)n2)cc1OC returned FMDV antiviral -13% and FMDV Renilla -5%.
Screening Cc1ccc(C)c(NC(=O)CCc2ncc(-c3c(F)cccc3F)o2)c1 returned FMDV antiviral 1% and FMDV Renilla 2%.
For CCCCCCc1cc2c(-c3ccccc3)cc(=O)oc2cc1O the results were FMDV antiviral -15% and FMDV Renilla -3%.
Screening NC(=O)CSS(=O)(=O)O returned FMDV antiviral 24% and FMDV Renilla 5%.
CCc1nc2ccccc2c(C(=O)OCC(=O)NC(N)=O)c1C was read as FMDV antiviral 19% and FMDV Renilla 8%.
Screening COc1cc(CN(C(=O)c2ccc(OC(C)C)cc2)c2ccccn2)cc(OC)c1OC returned FMDV antiviral inconclusive and FMDV Renilla 10µM*.
`COc1ccc(Nc2cc(C)nc(Nc3ccc(NC(=O)CC(C)C)cc3)n2)cc1` gave FMDV antiviral inconclusive and FMDV Renilla 28µM*.
For Cn1c(=O)c2c(ncn2CC(=O)Nc2nc(-c3cccc4ccccc34)cs2)n(C)c1=O the results were FMDV antiviral 130% and FMDV Renilla -7%.

Screening results (PubChem BioAssay)
